This note sets out measurements from PubChem BioAssay (NCATS).

Inconclusive results are not listed. Entries that show only a call come without a potency. Calls of active or inactive are those of the source. Calls come from the whole dose curve; as a rule, active = well fitted inhibition curve with a large enough effect; inconclusive = small, poorly fitted or top-dose-only effect; inactive = no such curve, though single readings can be large or run the other way.

For the experiment, the system named is Zika virus NS2B-NS3 protease (linked construct). Kind of experiment: Primary screen NINDS Rhodamine qHTS for Zika virus inhibitors (AID 1347160). Note: nearly all actives have a fitted effect of over 55% in size. To be noted: purified NS2B-NS3 protease, Rhodamine110 substrate fluorescence; series mostly up to 57.1 µM. The gist of the method:
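Each compound, titrated, sat 15 min with 25 nM linked protease before 1.5 microM Rhodamine110 substrate went in. Fluorescence gain over the next 15 min, in pH 8.0 Tris with Tween 20, gave Hill-fitted curves.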
As for `O=C(O)C[C@H]1CCC(=O)[C@@H]1C/C=C\CCOC1OC(CO)C(O)C(O)C1O` (some centres undefined), the Potency entry was “inactive”.

Turning to `CN(C)c1cccc(-c2c3c(=O)n(-c4ccccc4Cl)[nH]c3cc(=O)n2C)c1`, the Potency entry was “inactive”.

As to `CC(=O)O[C@H](C[C@@H](C)[C@H]1C(=O)[C@H](O)[C@@]2(C)[C@@H]3CCC4C(C)(C)[C@@H](O[C@@H]5OC[C@H](O)[C@H](O)[C@H]5O)CC[C@@]45C[C@@]35CC[C@]12C)[C@@H]1OC1(C)C` (some centres undefined), the Potency entry was “inactive”.

Consider `CC1CCC2(C)C(CC(O)C(O)C23CO3)C1(C)CCC1=CC(O)OC1=O` (centres undefined), for which the Potency entry was “inactive”.

For the molecule `C/C(=C\CO)CC/C=C(\C)C(=O)O[C@H]1[C@H](OC2OC=C(C(=O)O)C3CCC(C)(O)C23)O[C@H](CO)[C@@H](O)[C@@H]1O` (some centres undefined), the Potency entry is “inactive”.

In the case of `O=c1c2cccnc2n(-c2cccc([N+](=O)[O-])c2)c(=O)n1Cc1ccncc1`, the Potency result is “inactive”.

Regarding `O=C1N(CC2CCCCN2)CCN1c1ccccc1` (centres undefined), the Potency entry was “inactive”.

Take `C/C=C(\C)C(=O)O[C@H]1[C@H](O)[C@]2(COC(C)=O)[C@H](O)C[C@]3(C)C(=CCC4[C@@]5(C)CC[C@H](O[C@@H]6O[C@H](C(=O)O)[C@@H](O[C@@H]7O[C@H](CO)[C@@H](O)[C@H](O)[C@H]7O)[C@H](O)[C@H]6O[C@@H]6O[C@H](CO)[C@@H](O)[C@H](O)[C@H]6O)[C@](C)(CO)C5CC[C@]43C)[C@@H]2CC1(C)C` (some centres undefined): the Potency entry is “inactive”.

As for `CC[C@H]1OC(=O)C[C@@H](O)[C@H](C)[C@@H](O[C@@H]2O[C@H](C)[C@@H](O)[C@H](N(C)C)[C@H]2O)[C@@H](CCN2C[C@H](C)C[C@H](C)C2)C[C@@H](C)C(=O)/C=C/C(C)=C/[C@@H]1CO[C@@H]1O[C@H](C)[C@@H](O)[C@@H](OC)[C@H]1OC`, the Potency entry is “inactive”.
